Holding throughout (experiment): NCI-60 one-dose screen, 48 h (100 = growth as untreated, 0 = no growth, -100 = all killed)
One test deals with NCI-H226 lung. The settings on record: 10 µM.
The test system of the next test is HOP-62 NSCLC. The settings on record: 10 µM.
Another test has as its system NCI-H460 lung. The settings on record: 10 µM.
The next test deals with A549/ATCC NSCLC. The settings on record: 10 µM.
In the next test the test system is DU-145 prostate. The settings on record: 10 µM.
The next test relates to SF-268 CNS. The settings on record: 10 µM.
A further test has as its system SF-295 CNS. The settings on record: 10 µM.
The subject of a further test is SF-539 CNS. The settings on record: 10 µM.
The next test has as its system UACC-257 melanoma. The settings on record: 10 µM.
The next test has as its system M14 melanoma. The settings on record: 10 µM.
Another test relates to HCT-15 colon. The settings on record: 10 µM.
Another test has as its system HT29 colon. The settings on record: 10 µM.
The subject of the next test is SNB-75 CNS. The settings on record: 10 µM.
The subject of a further test is SNB-19 CNS. The settings on record: 10 µM.
The next test concerns U251 CNS. The settings on record: 10 µM.
Another test deals with SK-MEL-5 melanoma. The settings on record: 10 µM.
The test system of another test is UACC-62 melanoma. The settings on record: 10 µM.
For the next test, the system named is SK-MEL-28 melanoma. The settings on record: 10 µM.
The next test deals with SK-MEL-2 melanoma. The settings on record: 10 µM.
The next test deals with HL-60(TB) leukemia. The settings on record: 10 µM unless noted.

SMILES strings stand for the structures. The panel holds about 83,000 compounds, 20% with a hit somewhere; the sample as a whole holds those more often.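 96-well plates, one dose, 48 hours. Percent growth reported; active if below 10.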 Unmarked numbers belong to inactive results. Calls of active or inactive are those of the source.

Consider `COc1cc(OC)c(S(=O)(=O)N(CCCl)CCCl)cc1C(=O)/C=C/c1ccc(C)cc1`, for which the growth in the test with NCI-H226 lung is 81.5%; with HOP-62 NSCLC, 70.8%; with NCI-H460 lung it was 31.9%; with A549/ATCC NSCLC, 79.2%; in the test on DU-145 prostate it was 88.3%; in the test with SF-268 CNS it was 67.2%. For the same compound, the growth is 66.7% in the test with SF-295 CNS; 56.9% with SF-539 CNS; 90% in the test on UACC-257 melanoma; 86.4% in the test with M14 melanoma; 81.8% with HCT-15 colon; 80.7% with HT29 colon. The growth was 90.1% in the test with SNB-75 CNS; 29.8% in the test with SNB-19 CNS; -2.54% (active) in the test on U251 CNS; 97.5% in the test with SK-MEL-5 melanoma; 74.3% with UACC-62 melanoma; 102% in the test with SK-MEL-28 melanoma. The growth with SK-MEL-2 melanoma is 92.3%; in the test with HL-60(TB) leukemia, 65.6%.

As to `COc1cc2cc(C(=O)N3C[C@@H](CCl)c4c3cc(OC(=O)N3CCN(C)[C@@H]5CSSC[C@@H]53)c3ccccc43)[nH]c2c(OC)c1OC`, the growth in the test with NCI-H226 lung is -26.1% (active); in the test on HOP-62 NSCLC, -32.3% (active); in the test on NCI-H460 lung it was -13.4% (active); in the test with A549/ATCC NSCLC it was 7.2% (active); with DU-145 prostate it was -4.86% (active); in the test on SF-268 CNS, -17.8% (active). Besides, the growth is -8.99% (active) in the test on SF-295 CNS; -72.4% (active) in the test on SF-539 CNS; -15.4% (active) in the test with UACC-257 melanoma; -79% (active) in the test with M14 melanoma; 1.23% (active) with HCT-15 colon; -6.59% (active) in the test with HT29 colon. Also, the growth is -87.6% (active) with SNB-75 CNS; -9.25% (active) in the test with SNB-19 CNS; 7.22% (active) with U251 CNS; -32.2% (active) in the test on SK-MEL-5 melanoma; -91.4% (active) in the test on UACC-62 melanoma; -62.6% (active) in the test on SK-MEL-28 melanoma. For the same compound, the growth with SK-MEL-2 melanoma was -89% (active); in the test with HL-60(TB) leukemia it was 1.55% (active).

For the compound `O=C(/C=C/c1ccc(Cl)cc1)c1nc2ccccc2n1Cc1ccc(Br)cc1`, the growth with NCI-H226 lung was 57.4%; with HOP-62 NSCLC, 65.5%; in the test with NCI-H460 lung, 58.1%; in the test with A549/ATCC NSCLC, 73.4%; with DU-145 prostate it was 66.1%; in the test on SF-268 CNS, 75.3%. In addition, the growth in the test with SF-295 CNS is 73.3%; with SF-539 CNS, 43.8%; in the test with UACC-257 melanoma, 71%; with M14 melanoma, 65.4%; with HCT-15 colon, 21.4%; in the test on HT29 colon it was 38.1%. In addition, the growth in the test on SNB-75 CNS is 79.2%; in the test with SNB-19 CNS it was 65.9%; with U251 CNS, 34.4%; in the test with SK-MEL-5 melanoma it was 85%; in the test on UACC-62 melanoma, 48.6%; in the test on SK-MEL-28 melanoma it was 80.1%. Besides, the figures for the growth with SK-MEL-2 melanoma and in the test with HL-60(TB) leukemia were 83.3% and 35.8%, respectively.

For `C=CC[Se]C(=O)c1ccc(C(=O)[Se]CC=C)s1`, the growth in the test on NCI-H226 lung was -40.1% (active); in the test on HOP-62 NSCLC, -70.9% (active); with NCI-H460 lung, -53.2% (active); in the test on A549/ATCC NSCLC, 1.38% (active); in the test on DU-145 prostate it was -92.8% (active); in the test with SF-268 CNS, -39.4% (active). The growth in the test with SF-295 CNS is -52.5% (active); in the test on SF-539 CNS, -97% (active); in the test on UACC-257 melanoma, -78.4% (active); in the test with M14 melanoma, -90% (active); in the test with HCT-15 colon, -42.5% (active); in the test with HT29 colon it was -7.14% (active). Also, the growth in the test with SNB-75 CNS is -96.8% (active); with SNB-19 CNS, -73.1% (active); with U251 CNS, -86.2% (active); with SK-MEL-5 melanoma it was -70.8% (active); in the test on UACC-62 melanoma, -22.8% (active); in the test with SK-MEL-28 melanoma it was -70.8% (active). In addition, the growth in the test with SK-MEL-2 melanoma was -65.6% (active).

`C#CC[Se]C(=O)c1ccc2n[se]nc2c1`: the growth in the test on NCI-H226 lung is 23%; in the test on HOP-62 NSCLC it was 28.6%; in the test on NCI-H460 lung, 63.9%; in the test on A549/ATCC NSCLC, 59.7%; in the test with DU-145 prostate, 71.8%; in the test on SF-268 CNS, 89.4%. Moreover, the growth is 25.4% in the test on SF-295 CNS; 40.3% in the test on SF-539 CNS; 59.3% in the test on UACC-257 melanoma; 54.9% in the test on M14 melanoma; 25.8% in the test on HCT-15 colon; 39.6% in the test with HT29 colon. In addition, the growth with SNB-75 CNS is 56.5%; in the test with SNB-19 CNS it was 79.9%; with U251 CNS, 73.2%; in the test on SK-MEL-5 melanoma it was 83.2%; in the test with UACC-62 melanoma, 51.4%; with SK-MEL-28 melanoma it was 79.4%. Moreover, the growth in the test on SK-MEL-2 melanoma was 104%; with HL-60(TB) leukemia, 1.82% (active).

In the case of `C[C@H]1[C@@H](CC(=O)N[C@@H](Cc2coc3ccccc23)B(O)O)O[C@@H]2OC3(C)CC[C@H]4[C@H](C)CC[C@@H]1[C@@]24OO3`, the growth with NCI-H226 lung was -28.1% (active); in the test with HOP-62 NSCLC, -17.3% (active); in the test with NCI-H460 lung it was -28.2% (active); with A549/ATCC NSCLC, 19.1%; in the test on DU-145 prostate, 21.6%; with SF-268 CNS, 20.4%. For the same compound, the growth with SF-295 CNS was -88.8% (active); with SF-539 CNS, -96.4% (active); in the test with UACC-257 melanoma, -41% (active); with M14 melanoma, -44% (active); in the test with HCT-15 colon, -62.3% (active); in the test with HT29 colon, -57.6% (active). Further, the growth was -19.3% (active) in the test with SNB-75 CNS; 26% with SNB-19 CNS; -14.3% (active) with U251 CNS; -97.2% (active) in the test with SK-MEL-5 melanoma; -90.8% (active) in the test on UACC-62 melanoma; -49.4% (active) in the test with SK-MEL-28 melanoma. The growth in the test on SK-MEL-2 melanoma is -53.6% (active); in the test with HL-60(TB) leukemia, -4.67% (active).

On to `N#C[Se]CC(=O)Nc1cccc(C(F)(F)F)c1`, for which the growth with NCI-H226 lung was -37.7% (active); in the test on HOP-62 NSCLC it was -57.6% (active); in the test on NCI-H460 lung, -9.31% (active); in the test with A549/ATCC NSCLC, -50.4% (active); in the test with DU-145 prostate, -13% (active); with SF-268 CNS it was 2.88% (active). Further, the growth in the test with SF-295 CNS was -72.7% (active); in the test with SF-539 CNS, -91% (active); with UACC-257 melanoma, -33.3% (active); with M14 melanoma it was -42.7% (active); in the test on HCT-15 colon, -84.8% (active); in the test on HT29 colon it was -31.9% (active). Also, the growth is -23.5% (active) in the test with SNB-75 CNS; -88.1% (active) in the test with SNB-19 CNS; -48.4% (active) in the test with U251 CNS; -73.4% (active) in the test with SK-MEL-5 melanoma; -77.4% (active) in the test on UACC-62 melanoma; -63.2% (active) in the test on SK-MEL-28 melanoma. In addition, in the test on SK-MEL-2 melanoma, the growth is -31.1% (active).

As for `CC1=C2C(=C[C@@](C)(COP(=O)(Oc3ccccc3)Oc3ccccc3)[C@@H]2O)C(=O)[C@@](C)(O)C12CC2`, the growth is -63.9% (active) with NCI-H226 lung; -88.4% (active) with HOP-62 NSCLC; -35.4% (active) with NCI-H460 lung; -53.9% (active) in the test with A549/ATCC NSCLC; -96.3% (active) in the test on DU-145 prostate; -74.3% (active) in the test on SF-268 CNS. For the same compound, the growth was -59% (active) in the test on SF-295 CNS; -99.1% (active) in the test on SF-539 CNS; -41.2% (active) in the test on UACC-257 melanoma; -22.9% (active) in the test with M14 melanoma; -32.5% (active) in the test with HCT-15 colon; -57.3% (active) in the test on HT29 colon. For the same compound, the growth was -94% (active) with SNB-75 CNS; -17.5% (active) with SNB-19 CNS; -43.4% (active) in the test on U251 CNS; -99.2% (active) in the test on SK-MEL-5 melanoma; -87.7% (active) in the test with UACC-62 melanoma; -88.1% (active) with SK-MEL-28 melanoma. In the test with SK-MEL-2 melanoma, the growth is -83.9% (active).

For the origin of these results see PubChem BioAssay (NCI).
